Data taken from article PMC5540273 (PLoS ONE, 2017).
Values joined by “and” are separate entries in the source; they are usually repeats but may differ in a detail not shown here. Identical values can stand only once. Like-named read-outs stand apart in the source and are kept apart here.

Tests used:
DDR2 = conditions: concentration: 1 μM, replicates: in singlicate, n = 1
DLK = tested on: T1, DLK; conditions: concentration: 1 μM, replicates: in singlicate, n = 1
T1 construct: gene MAP3K12

DMPK2 = tested on: T2, DMPK2; conditions: concentration: 1 μM, replicates: in singlicate, n = 1
T2 construct: gene CDC42BPG

DMPK = conditions: concentration: 1 μM, replicates: in singlicate; n = 1
DRAK1 = tested on: T3, DRAK1; conditions: concentration: 1 μM, replicates: in singlicate; n = 1
T3 construct: gene STK17A

DRAK2 = tested on: T4, DRAK2; conditions: concentration: 1 μM, replicates: in singlicate, n = 1
T4 construct: gene STK17B

DYRK1A = conditions: concentration: 1 μM, replicates: in singlicate; n = 1
DYRK1B = conditions: concentration: 1 μM, replicates: in singlicate, n = 1
DYRK2 = conditions: concentration: 1 μM, replicates: in singlicate; n = 1
EGFR = conditions: concentration: 1 μM, replicates: in singlicate, n = 1
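Further: KINOMEscan kinase panel screen.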

SMILES | %Inh (DDR2) | %Inh (DLK) | %Inh (DMPK2) | %Inh (DMPK) | %Inh (DRAK1) | %Inh (DRAK2) | %Inh (DYRK1A) | %Inh (DYRK1B) | %Inh (DYRK2) | %Inh (EGFR) | %Inh (DDR2; 1 µM) | %Inh (DLK; 1 µM) | %Inh (DMPK2; 1 µM) | %Inh (DRAK2; 1 µM) | %Inh (DYRK1B; 1 µM) | %Inh (EGFR; 1 µM)
CSc1nn2c(=O)cc(N3CCOCC3)nc2n1Cc1cccc(Cl)c1Cl [GSK2347225] | 0% | 100% | 16% | 12% | 4% | 0% | 19% | 23% | 8% | 39% |  |  |  |  |  | 
CC(C)(C)OC(=O)NC1CCCN(c2cc(-c3ccc4c(N)n[nH]c4c3)nc(N)n2)C1 (centres unmarked) [GSK2286096] | 0% | 2% | 0% | 0% | 96.3% | 0% | 14% | 100% | 80% | 27% |  |  |  |  |  | 
CC(=O)Nc1n[nH]c2ncc(-c3ccccc3)cc12 [SB-548492] | 11% | 0% | 0% | 0% | 20% | 0% | 32% | 0% | 24% | 3% |  |  |  |  |  | 
Cn1cc(-c2ccc3c(c2)CCN3C(=O)Cc2cccc(C(F)(F)F)c2)c2c(N)ncnc21 [GSK2606414] | 74% | 23% | 0% | 30% | 3% | 0% | 16% | 0% | 27% | 20% |  |  |  |  |  | 
O=C(Nc1n[nH]c2nc(-c3ccco3)c(Br)cc12)c1ccc(CN2CCCC2)cc1.O=C(O)[C@H](O)[C@@H](O)C(=O)O [SB-742352] | 0% | 0% | 0% | 0% | 42% | 20% | 0% | 0% | 14% | 8% |  |  |  |  |  | 
Fc1ccc(-c2ncn(CCCNCc3ccccc3)c2-c2ccncc2)cc1 | 3% | 0% | 55% | 3% | 0% | 0% | 22% | 22% | 10% | 17% |  |  |  |  |  | 
Nc1n[nH]c2nnc(-c3ccccc3)cc12 [SB-517389] | 7% | 0% | 0% | 0% | 0% | 0% | 72% | 92.4% | 57% | 34% |  |  |  |  |  | 
OCCOCCn1ccc2ncnc(Nc3ccc(Oc4cccc(Cl)c4)c(Cl)c3)c21 | 0% | 0% | 0% | 0% | 0% | 0% | 0% | 0% | 0% | 100% |  |  |  |  |  | 
CN1CCC(n2cnc(-c3ccc(F)cc3)c2-c2ccnc(NC3CCNCC3)n2)CC1 [SB-229482] | 0% | 0% | 18% | 22% | 0% | 0% | 0% | 23% | 6% | 17% |  |  |  |  |  | 
NC(=O)c1sc(-n2cnc3ccccc32)cc1OCc1ccccc1F [GSK1024306] | 25% | 38% | 0% | 0% | 4% | 0% | 4% | 0% | 17% | 84% |  |  |  |  |  | 
Nc1nc(-c2ccccn2)c(-c2ccnc3ccccc23)s1 [GW548057] | 33% | 45% | 10% | 0% | 0% | 3% | 1% | 0% | 9% | 16% |  |  |  |  |  | 
Cc1ccc(O)cc1Nc1cc(C(F)(F)F)nc2ccc(-c3ccncc3)cc12 [GW630823] | 0% | 0% | 4% | 0% | 21% | 11% | 0% | 7% | 0% | 15% |  |  |  |  |  | 
C[C@H]1CC[C@@H](C(=O)Nc2ccccc2)CN1c1cc(-c2ccc3c(N)n[nH]c3c2)nc(N)n1 [GSK2283293] | 5% | 25% | 11% | 0% | 97.9% | 64% | 17% | 0% | 7% | 30% |  |  |  |  |  | 
Cn1ccc2ncnc(Nc3ccc(Oc4cccc(Cl)c4)c(Cl)c3)c21 | 4% | 0% | 5% | 0% | 4% | 1% | 22% | 55% | 33% | 100% |  |  |  |  |  | 
CS(=O)(=O)CCNCc1ccc(-c2ccc3ncnc(Nc4ccc(OCc5ccccc5)c(Cl)c4)c3c2)o1.Cl [GW574783] | 39% | 25% | 2% | 16% | 16% | 0% | 0% | 0% | 0% | 100% |  |  |  |  |  | 
COc1ccc(NC(=O)Nc2ccc(C)c(-c3ccc(C(=O)Nc4ccncc4)cc3)c2)cc1 [GSK1398475] | 44% | 0% | 6% | 0% | 5% | 8% | 2% | 0% | 6% | 33% |  |  |  |  |  | 
Cc1cc(N2CCC(NS(=O)(=O)c3ccc(F)cc3)CC2)nc(Nc2cccc(C#N)c2)n1.O=C(O)C(F)(F)F [GSK1653537] | 7% | 47% | 0% | 0% | 3% | 0% | 32% | 97.7% | 5% | 50% |  |  |  |  |  | 
O=C(Nc1ccccc1F)NC1CCN(c2ccnc(Nc3ccc(F)cc3)n2)C1 (centres unmarked) [GSK1379722] | 11% | 23% | 1% | 0% | 0% | 0% | 19% | 22% | 0% | 0% |  |  |  |  |  | 
Nc1nc(-c2ccc3c(N)n[nH]c3c2)cc(N2CCC[C@@H](C(=O)Nc3ccccc3)C2)n1.O=C(O)C(F)(F)F.O=C(O)C(F)(F)F [GSK2288359] | 7% | 0% | 15% | 0% | 55% | 0% | 0% | 14% | 32% | 24% |  |  |  |  |  | 
Cc1ccc(NC(=O)c2cccc(C#N)c2)cc1-c1ccc(C(=O)Nc2ccncc2)cc1 [GSK1398463] | 82% | 0% | 6% | 0% | 0% | 1% | 31% | 19% | 19% | 36% |  |  |  |  |  | 
COc1ccc(-c2nc3n(c2-c2ccncc2)CCC3)cc1 [SKF-104493] |  |  |  | 0% | 0% |  | 0% |  | 0% |  | 31% and 51% | 0% and 20% | 0% and 15% | 2% and 0% | 0% and 5% | 0% and 15%

SMILES | %Inh (DDR2) | %Inh (DLK) | %Inh (DMPK2) | %Inh (DMPK) | %Inh (DRAK1) | %Inh (DRAK2) | %Inh (DYRK1A) | %Inh (DYRK1B) | %Inh (DYRK2) | %Inh (EGFR) | %Inh (DDR2; 1 µM) | %Inh (DLK; 1 µM) | %Inh (DMPK2; 1 µM) | %Inh (DRAK2; 1 µM) | %Inh (DYRK1B; 1 µM) | %Inh (EGFR; 1 µM)
Fc1cccc(COc2ccc(Nc3ncnc4sc(-c5ccc[nH]5)cc34)cc2Cl)c1 [GW707818] | 21% | 40% | 0% | 0% | 3% | 0% | 0% | 38% | 8% | 100% |  |  |  |  |  | 
CCn1c(-c2ccncc2)nc2cnccc21 [SB-735216] | 7% | 0% | 0% | 0% | 0% | 2% | 4% | 2% | 17% | 0% |  |  |  |  |  | 
Fc1ccc(Nc2nccc(-c3c(-c4ccc(Cl)cc4)nn4ncccc34)n2)cc1F [GW829058] | 18% | 20% | 0% | 21% | 5% | 0% | 0% | 11% | 40% | 24% |  |  |  |  |  | 
C[C@@H]1CCN(C(=O)CO)C[C@@H]1N(C)c1ncnc2[nH]ccc12 | 0% | 0% | 0% | 8% | 3% | 13% | 0% | 0% | 0% | 1% |  |  |  |  |  | 
Cc1cccc(-c2nc(Nc3ccc4[nH]nnc4c3)c3ccccc3n2)n1 [GW867587] | 37% | 0% | 0% | 0% | 0% | 0% | 0% | 0% | 26% | 0% |  |  |  |  |  | 
FC(F)(F)c1cc(Nc2nccc(-c3c(-c4ccc(Cl)cc4)nn4ncccc34)n2)ccc1Cl [GW829351] | 30% | 0% | 19% | 0% | 0% | 0% | 0% | 0% | 0% | 24% |  |  |  |  |  | 
CC(C)N1CCC(n2cnc(-c3ccc(F)cc3)c2-c2ccnc(N)n2)CC1 [SB-223132] | 38% | 0% | 11% | 0% | 7% | 7% | 0% | 5% | 0% | 10% |  |  |  |  |  | 
O=C(CCO)NCCn1ccc2ncnc(Nc3ccc(Oc4cccc(C(F)(F)F)c4)c(Cl)c3)c21 | 0% | 0% | 0% | 0% | 0% | 0% | 0% | 12% | 0% | 100% |  |  |  |  |  | 
O=C(NCCCN1CCCC1=O)c1cnc(NCc2cc(Cl)ccc2Cl)nc1NC1CCNCC1 | 0% | 0% | 0% | 0% | 0% | 16% | 0% | 0% | 0% | 20% |  |  |  |  |  | 
COc1cc2ncnc(Nc3ccc(OCc4ccccc4Br)c(Cl)c3)c2cc1OC.Cl [GI261590] | 18% | 3% | 7% | 0% | 9% | 0% | 10% | 0% | 0% | 99.9% |  |  |  |  |  | 
CNc1nccc(-c2c(-c3ccc(F)cc3)ncn2CCCN2CCOCC2)n1 [SB-222516] | 0% | 1% | 93% | 7% | 12% | 15% | 6% | 48% | 15% | 10% |  |  |  |  |  | 
Clc1ccc(-c2cc(-c3c[nH]nc3-c3ccccn3)ccn2)cc1 [GW681251] | 7% | 92.9% | 0% | 0% | 0% | 0% | 11% | 0% | 0% | 24% |  |  |  |  |  | 
CCc1nc(-c2cccc(N(C)S(=O)(=O)c3ccccc3)c2)c(-c2ccnc(Nc3ccc(N4CCN(C(C)=O)CC4)nc3)n2)s1 [GSK1645895] | 5% | 0% | 22% | 0% | 3% | 0% | 0% | 0% | 29% | 79% |  |  |  |  |  | 
Cl.Cl.c1ccc(-c2cc3ccncc3cc2OC2CCNCC2)cc1 [GSK1122999] | 0% | 31% | 18% | 0% | 21% | 0% | 13% | 15% | 21% | 23% |  |  |  |  |  | 
Cl.c1ccc(Cn2ccc3cc(Nc4ncnc5ccccc45)ccc32)cc1 [GW275568] | 16% | 6% | 5% | 0% | 0% | 0% | 4% | 0% | 9% | 100% |  |  |  |  |  | 
COC(=O)c1cccc(NC(=O)NCCNc2ccnc(Nc3ccc(F)cc3)n2)c1 [GSK1379883] | 17% | 31% | 8% | 0% | 0% | 0% | 0% | 14% | 5% | 3% |  |  |  |  |  | 
COC(=O)c1c(-c2ccccc2)c2cc(Cl)ccc2c(=O)n1Cc1ccc(S(C)(=O)=O)cc1 | 5% | 0% | 0% | 0% | 0% | 3% | 17% | 10% | 44% | 6% |  |  |  |  |  | 
Nc1nc(-c2ccc3c(N)n[nH]c3c2)cc(N2CCCCC2)n1 [GSK2228768] | 0% | 0% | 0% | 0% | 93.1% | 11% | 18% | 0% | 58% | 3% |  |  |  |  |  | 
COc1ccc(Nc2nccc(N3CCC(NC(=O)Nc4ccc5c(c4)OCO5)C3)n2)cc1 (centres unmarked) [GSK1379745] | 21% | 35% | 20% | 0% | 0% | 0% | 8% | 5% | 7% | 25% |  |  |  |  |  | 
COc1ccc(-c2oc3ncnc(N)c3c2-c2ccc(OC)cc2)cc1 [SB-589132] | 70% | 52% | 2% | 0% | 4% | 0% | 15% | 0% | 18% | 0% |  |  |  |  |  | 
